Molecules are shown by their SMILES.

For four molecules, ΔTm results are on record in ChEMBL document CHEMBL5058541.

Holding throughout (settings): Compound concentration 20.0 uM, Protein concentration 2.0 uM, Result type QC Liability
Test [1] addresses Tyrosine-protein kinase ABL1 (Homo sapiens) (UniProt P00519).
In test [2] the target is Cyclin-dependent kinase 2 (Homo sapiens) (UniProt P24941).
Test [3] has as its target Casein kinase I isoform delta (Homo sapiens) (UniProt P48730).
In test [4] the target is Glycogen synthase kinase-3 beta (Homo sapiens) (UniProt P49841).
Glycogen synthase kinase-3 beta (Homo sapiens), sequence (P49841 whole entry, looked up): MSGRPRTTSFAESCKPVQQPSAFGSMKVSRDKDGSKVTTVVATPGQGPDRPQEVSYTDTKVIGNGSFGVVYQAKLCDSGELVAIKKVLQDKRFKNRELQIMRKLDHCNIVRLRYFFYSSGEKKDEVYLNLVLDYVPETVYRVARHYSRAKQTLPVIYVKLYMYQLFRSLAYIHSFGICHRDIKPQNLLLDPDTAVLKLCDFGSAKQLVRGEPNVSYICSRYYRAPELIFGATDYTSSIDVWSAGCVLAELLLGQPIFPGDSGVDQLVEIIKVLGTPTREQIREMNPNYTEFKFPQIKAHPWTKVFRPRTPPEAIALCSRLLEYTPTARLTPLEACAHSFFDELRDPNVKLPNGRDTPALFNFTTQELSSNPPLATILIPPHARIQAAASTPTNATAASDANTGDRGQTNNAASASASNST
Test [5] concerns the target Mitogen-activated protein kinase 1 (Homo sapiens) (UniProt P28482).
Test [6] concerns the target T1, Aurora kinase A (Homo sapiens) (UniProt O14965).
T1 sequence (whole entry): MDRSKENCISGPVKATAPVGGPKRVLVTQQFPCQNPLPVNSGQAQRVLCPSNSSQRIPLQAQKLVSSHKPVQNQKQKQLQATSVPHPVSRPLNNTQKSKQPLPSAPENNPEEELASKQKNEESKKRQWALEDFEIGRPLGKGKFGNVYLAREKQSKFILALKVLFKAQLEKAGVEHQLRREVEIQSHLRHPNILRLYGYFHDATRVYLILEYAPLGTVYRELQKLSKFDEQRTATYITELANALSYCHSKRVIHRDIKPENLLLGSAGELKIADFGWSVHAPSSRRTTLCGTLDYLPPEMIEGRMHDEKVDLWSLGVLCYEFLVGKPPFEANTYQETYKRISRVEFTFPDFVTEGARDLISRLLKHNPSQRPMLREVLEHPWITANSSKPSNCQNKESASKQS

Mitogen-activated protein kinase 1 (Homo sapiens), sequence (P28482 whole entry): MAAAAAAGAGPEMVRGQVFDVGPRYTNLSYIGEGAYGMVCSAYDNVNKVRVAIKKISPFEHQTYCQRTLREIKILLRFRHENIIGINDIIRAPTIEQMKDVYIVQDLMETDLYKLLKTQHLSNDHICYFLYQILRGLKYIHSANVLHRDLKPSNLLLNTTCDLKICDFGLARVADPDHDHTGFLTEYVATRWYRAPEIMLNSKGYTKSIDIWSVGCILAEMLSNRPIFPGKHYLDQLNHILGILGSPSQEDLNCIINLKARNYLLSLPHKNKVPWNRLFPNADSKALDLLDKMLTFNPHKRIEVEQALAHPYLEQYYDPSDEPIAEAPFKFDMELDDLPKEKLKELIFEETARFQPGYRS
Tyrosine-protein kinase ABL1 (Homo sapiens), sequence (P00519 whole entry): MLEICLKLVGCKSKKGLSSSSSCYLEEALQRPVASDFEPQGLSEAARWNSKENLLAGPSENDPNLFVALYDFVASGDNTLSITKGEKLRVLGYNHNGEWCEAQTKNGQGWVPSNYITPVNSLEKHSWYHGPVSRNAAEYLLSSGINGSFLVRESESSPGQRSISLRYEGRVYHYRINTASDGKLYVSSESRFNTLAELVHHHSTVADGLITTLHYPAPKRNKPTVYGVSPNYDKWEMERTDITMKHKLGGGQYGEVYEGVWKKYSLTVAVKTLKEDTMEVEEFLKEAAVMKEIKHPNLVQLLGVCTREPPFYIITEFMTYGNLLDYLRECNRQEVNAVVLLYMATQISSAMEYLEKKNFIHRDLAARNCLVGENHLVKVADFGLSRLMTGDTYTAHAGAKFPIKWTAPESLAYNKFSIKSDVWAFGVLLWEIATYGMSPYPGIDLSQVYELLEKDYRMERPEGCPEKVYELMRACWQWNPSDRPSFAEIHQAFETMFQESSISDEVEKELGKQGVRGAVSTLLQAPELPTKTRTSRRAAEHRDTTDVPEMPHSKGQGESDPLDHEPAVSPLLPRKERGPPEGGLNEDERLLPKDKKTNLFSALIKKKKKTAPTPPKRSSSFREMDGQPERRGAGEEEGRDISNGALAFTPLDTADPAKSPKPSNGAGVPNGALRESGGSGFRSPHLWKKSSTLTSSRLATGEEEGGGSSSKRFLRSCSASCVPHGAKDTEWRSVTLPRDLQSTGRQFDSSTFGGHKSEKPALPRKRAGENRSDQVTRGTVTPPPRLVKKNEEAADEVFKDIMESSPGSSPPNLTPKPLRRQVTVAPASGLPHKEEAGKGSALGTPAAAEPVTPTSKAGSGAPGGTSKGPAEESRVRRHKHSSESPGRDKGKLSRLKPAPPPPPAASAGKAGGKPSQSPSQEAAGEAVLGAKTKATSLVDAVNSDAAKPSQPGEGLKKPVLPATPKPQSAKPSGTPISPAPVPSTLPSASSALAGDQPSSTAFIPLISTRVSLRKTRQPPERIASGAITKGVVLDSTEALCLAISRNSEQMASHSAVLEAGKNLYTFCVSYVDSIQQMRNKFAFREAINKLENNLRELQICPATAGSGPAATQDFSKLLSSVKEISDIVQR
Casein kinase I isoform delta (Homo sapiens), sequence (P48730 whole entry, looked up, canonical isoform): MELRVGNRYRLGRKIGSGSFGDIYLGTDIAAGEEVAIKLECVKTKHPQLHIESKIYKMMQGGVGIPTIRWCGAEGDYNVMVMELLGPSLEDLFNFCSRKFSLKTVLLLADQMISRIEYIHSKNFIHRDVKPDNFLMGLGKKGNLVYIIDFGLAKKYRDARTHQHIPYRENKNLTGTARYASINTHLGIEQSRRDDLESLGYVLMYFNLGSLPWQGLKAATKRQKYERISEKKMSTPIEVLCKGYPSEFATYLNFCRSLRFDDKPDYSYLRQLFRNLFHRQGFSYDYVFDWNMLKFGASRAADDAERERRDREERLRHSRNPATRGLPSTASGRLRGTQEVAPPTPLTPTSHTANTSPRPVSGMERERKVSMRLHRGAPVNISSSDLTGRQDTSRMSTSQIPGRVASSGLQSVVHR

Take `CN(c1ncccc1CNc1ccnc(-c2nc3c(F)c(Cl)ccc3[nH]2)n1)S(C)(=O)=O`: the ΔTm in test [1] stood at 1.73 c; in test [2] it was 0.96 c; in test [3] it was 0.76 c; in test [4], 0.69 c; in test [5] it was 0.36 c; in test [6] it was 1.93 c.
Turning to `O=C(NCCCN1CCOC1=O)c1cnc(NCc2cc(Br)ccc2Br)nc1NC1CCCC1`, the ΔTm was 0 c in test [1]; -0.772 c in test [2]; 0 c in test [3]; 0 c in test [4]; -0.601 c in test [5]; 0.0724 c in test [6].
`CS(=O)(=O)N1CCCC(NC(=O)[C@H](CCC2CCCCC2)NC(=O)c2ccc(CNC(=O)c3cnc4ccccn34)cc2)C1` (some centres undefined): the ΔTm is 2.13 c in test [1]; -0.19 c in test [2]; 0.571 c in test [3]; -0.0668 c in test [4]; -0.218 c in test [5]; 0.119 c in test [6].
For the molecule `CN(C)C(=O)c1ccc(-c2cc(C(=O)N[C@@H]3CCc4ccccc43)no2)cc1O`, the ΔTm was 0.236 c in test [1]; -0.0936 c in test [2]; 0.0788 c in test [3]; -0.463 c in test [4]; -0.0605 c in test [5]; 0.213 c in test [6].
